PubChem BioAssay AID652042 (Broad Institute, 2013)
The whole screen tested about 1,100 compounds, of which about 350 (32%) were called active. The list is a sample of the results. Potency and affinity values are given separately. A number with no mark means an inactive call. How the calls were made is not given here.

Experiment: viability loss in CEM21 cells – cell-based, CellTiter-Glo luminescence, cherry-picked, cytotoxicity control for viral fusion inhibitor project, dose response (AID 652042)
Details: CellTiter-Glo ATP luminescence, 24 h; series mostly up to 35 µM; activity change, negative = cytotoxicity: at the top concentration

Structure (SMILES) | activity change, negative = cytotoxicity
Cc1[nH]nc2ncc(C(=O)c3ccccc3O)cc12 | -15.7%
CCN1CCN(S(=O)(=O)c2ccc(Cl)c(C(=O)Nc3ccccc3N3CCCC3)c2)CC1 | -8.82%
O=C(CCC(=O)N1CCN(S(=O)(=O)c2ccc3ccccc3c2)CC1)Nc1cc(Cl)cc(Cl)c1 | -20.9%
CCCCCCc1nc2ccccc2c(=O)n1NC(=O)c1c(O)c2c(n(CC(C)C)c1=O)CCCC2 | -24.4%
CC[C@@]12C(=O)N(c3cccc(Br)c3)C(=O)N1[C@H](c1ccc(OC)cc1)[C@@H]1C(=O)N(C(C)(C)C)C(=O)[C@@H]12 | -0.201%
CN(Cc1ccc(Cl)cc1Cl)C(=O)c1cccc(S(=O)(=O)N2CCN(c3ccccc3)CC2)c1 | -6.85%
Cc1ccc(C)c(-n2cc(CNCCCn3cccn3)c(-c3ccccc3)n2)c1 | -22.4%
O=C1NCCN(Cc2cccc(Oc3ccccc3)c2)C1CC(=O)N1CCCCC1 (stereo not given) | -2.45%
Cc1cc(Cl)c(S(=O)(=O)N2CCCC2)cc1OCC(=O)NC1CCCCC1 | -14.6%
Cc1cc(Cl)c(S(=O)(=O)N2CCSCC2)cc1OCC(=O)NC1CCCCC1 | -7.4%
CN(C)CCn1c(=O)n(-c2cccc(Cl)c2)c(=O)c2c3c(sc21)CCCCC3 | -6.49%
CCC(C)NS(=O)(=O)c1ccc(S(=O)(=O)N2CCCC3(CCCCC3)C2)cc1 (stereo not given) | -24.4%
O=C(COC(=O)c1ncc(Cl)c(Cl)c1Cl)NCc1cccs1 | -5.63%
Cc1nc2ccccc2c2c1CC(C(C)(Cl)Br)O2 (stereo not given) | -20.6%
COc1cc2oc(=O)cc(-c3ccc(-c4ccc(CO)cc4)cc3)c2c(OC)c1OC | -6.13%
COc1ccccc1N/C(N)=N/c1nc(CSc2ccc(C)cc2)cc(=O)[nH]1 | -3.89%
C=CCN=C1NN=C(c2cc(C)n(CCOC)c2C)CS1 | -14.8%
CN1C(=O)c2cc(NS(=O)(=O)c3ccccc3F)ccc2OC[C@@H]2O[C@H](CC(=O)NC3Cc4ccccc4C3)CC[C@@H]21 | -17.1%
Cn1c(C(=O)NCCCN2CCN(c3ccccc3F)CC2)cc2c(=O)[nH]c3ccccc3c21 | -14%
Cc1cccc(/C=N\Nc2cn[nH]c(=O)c2Cl)c1 | -9.97%
COC(=O)[C@]1(C)N[C@H](CN(C)C(=O)Nc2ccc(Cl)cc2)[C@@H]2C(=O)N(Cc3ccccc3)C(=O)[C@@H]21 | -16.4%
COCCn1nnnc1CN(CCc1ccccc1)Cc1cc2cc(OC)ccc2[nH]c1=O | -11.6%
COc1ccc2[nH]c(=O)c(CN(Cc3cccs3)Cc3nnnn3Cc3ccccc3)cc2c1 | -12.9%
Cc1cc(NC(=O)CCC(=O)N(C2CC2)C2(C(=O)NC3CCCC3)CCC(C)CC2)no1 (stereo not given) | -0.639%

Structure (SMILES) | activity change, negative = cytotoxicity
CCOC(=O)CN1CCCc2nc(C)c(C)cc21 | 1.49%
Cn1c(SCc2nc(-c3ccc(Cl)cc3)no2)nnc1-c1cccs1 | -9.46%
CCNc1ncnc2c1cnn2C1CCCO1 (stereo not given) | 12.2%
COc1cc(OC)cc(C(=O)N[C@H](C(=O)NCCc2c[nH]c3ccccc23)C(C)C)c1 | -2.28%
COc1cc(CNCc2ccc(OC)c3ccccc23)cc(OC)c1OC | -20%
N#Cc1c(NCc2ccccc2)ccnc1NCc1cccnc1 | -4.41%
Cc1nc2ccccc2nc(C)c1=NOCc1cccc(Cl)c1 | -18.9%
Cc1ccc(C(=O)Nc2cnc3ccccc3c2)cc1 | -5.04%
COc1ccc(-c2nn(C)c(=O)c3ccccc23)cc1NC(=O)Cn1nc(C)c2ccccc2c1=O | -6.97%
COc1ccc(-c2c(C)nn3c(C(F)(F)F)cc(C)nc23)cc1 | -1.04%
C=CCNc1nc2c(c(=O)n(C)c(=O)n2C)n1CCCCCC | -17.9%
O=C(CNC(=O)c1cccc(-n2cccc2)c1)Nc1ccccc1Br | 1.95%
CC[C@@]12C(=O)N(c3ccc(OC)cc3)C(=O)N1[C@H](c1ccc(Cl)cc1)[C@@H]1C(=O)N(C3CCCCC3)C(=O)[C@@H]12 | -14.4%
Cn1c(-c2ccc(Cl)cc2)ccc(C#N)c1=O | -9.4%
O=S(=O)(NC1CC1)c1ccc(S(=O)(=O)N2CCCc3ccccc32)cc1 | -4.92%
Cc1ccc(OCCCCNC(C)c2ccccc2)c(C)c1 (stereo not given) | 1.82% [at 8 µM]
CC(C)OP(=O)(Nc1cccc2ccccc12)OC(C)C | 0.07%
O=C(c1ccccc1F)N1CCN(Cc2cccc(Cl)c2)CC1 | 2.09%
COc1ccccc1CN(C)C(=O)CN1CCN(C(=O)c2cccs2)CC1 | 2.59%
O=C(CCCC(=O)N(c1ccc2c(c1)OCCO2)C(C(=O)NC1CCCCC1)c1ccc(F)cc1)Nc1ccccn1 (stereo not given) | -10.3%
Nc1ccn(C2OC(COC(=O)C34CC5CC(CC(C5)C3)C4)C(O)C2O)c(=O)n1 (stereo not given) | -16.5%
Nc1ccn([C@@H]2O[C@H](C(=O)NCc3ccc4c(c3)OCO4)[C@@H](O)[C@H]2O)c(=O)n1 | 4.17%
C[C@@]12CC(=O)NC1N(C(=O)c1cccc(C(F)(F)F)c1)C(c1ccccc1O)C2 (stereo not given in full) | -1.22%
COc1ccc(CC(=O)Nc2cccc(S(=O)(=O)N3CCCCCC3)c2)cc1OC | -20.2%

Structure (SMILES) | activity change, negative = cytotoxicity
COc1ccc(NS(=O)(=O)c2cccc(C(=O)NNC(=O)CNC(=O)c3ccc(C)cc3)c2)cc1 | 7.35%
CC1CCCC(C)N1CCCNC(=O)c1nn(C)c2c1CSc1ccccc1-2 (stereo not given) | -9.73%
Cc1cc(N2CCN(c3nc4ccccc4s3)CC2)n2ncnc2n1 | -7.99%
Cc1cccc(C)c1NC(=O)CCCSc1nnc(-c2ccc(Cl)cc2)n1-c1ccccc1 | -11.4%
O=C(NCc1ccco1)c1ccc(Cn2c(=O)c3ccccc3n(Cc3cccc(Cl)c3)c2=O)cc1 | 0.124%
Cc1cc(C(=O)N2CCC(C(=O)O)CC2)c(C(F)(F)F)o1 | 5.05%
COc1ccc(-c2cn[nH]c2N)c(OC)c1 | 4.04%
CCN(CC)S(=O)(=O)c1cccc(S(=O)(=O)c2cccc(S(=O)(=O)N(CC)CC)c2)c1 | -22.7%
O=C(Nc1cccc(C(F)(F)F)c1)c1ccc(Cn2cc(Br)cn2)o1 | -15.6%
CCN(C1CCCCC1)S(=O)(=O)c1ccc(S(=O)(=O)N(CC(=O)Nc2ccccc2)C2CC2)cc1 | -5.49%
CCCCS(=O)(=O)N1CCN(C(=O)C(=O)c2cccc(C(F)(F)F)c2)CC1 | 1.68%
Cc1cc(Nc2cccc(C(F)(F)F)c2)cc(=O)n1-c1cccc(C(F)(F)F)c1 | -34.1%
O=C(Nc1ccc(Cl)cc1)Nc1cccc(C(=O)O)c1 | 7.42%
CCN(C[C@H]1N[C@@](CC)(C(=O)OC)[C@H]2C(=O)N(Cc3ccccc3)C(=O)[C@@H]12)S(=O)(=O)c1ccc(C(F)(F)F)cc1 | -8.59%
O=C(NC1CCCCC1)C(c1ccc(Cl)cc1)N(C(=O)c1cnccn1)c1ccc2c(c1)OCO2 (stereo not given) | -11.4%
COc1ccc(N2CCn3c2nc2c3c(=O)n(CCCc3ccccc3)c(=O)n2C)c(OC)c1 | -7.02% [at 16 µM]
CCN1C(=O)[C@H]2[C@@H](c3ccc(C(F)(F)F)cc3)N[C@]3(CCCN(Cc4ccccc4)C3=O)[C@H]2C1=O | 4.84%
CCC(C(=O)c1ccccc1)N(C(=O)c1ccccc1Cl)N1C(=O)C2C3C=CC(C3)C2C1=O (stereo not given) | -9.04%
CC[C@@]1(C(=O)OC)N[C@H](CN(C)S(=O)(=O)c2ccc(-c3ccccc3)cc2)[C@@H]2C(=O)N(Cc3ccccc3)C(=O)[C@@H]21 | -0.287%
O=C(Cc1ccc(Cl)cc1Cl)Nc1ccncc1 | -8.97%
CCN(C[C@H]1N[C@@](CC)(C(=O)OC)[C@H]2C(=O)N(Cc3ccccc3)C(=O)[C@@H]12)C(=O)Nc1ccc(Cl)cc1 | -25.8%
CCN(CC)C(=O)c1ncn2c1C(=O)NC[C@@H]2C | 5.12%
CCc1ccc2[nH]c(=O)c(C(c3nnnn3Cc3ccc(OC)cc3)N3CCOCC3)cc2c1 (stereo not given) | -0.785%
CCc1nnc(NC(=O)[C@@H](NC(=O)c2cccc(S(=O)(=O)N(CC)CC)c2)C(C)C)s1 | 0.838%

Structure (SMILES) | activity change, negative = cytotoxicity
Cc1ccc(C(=O)Nc2cccc(C(=O)O)c2)cc1 | -22.5%
COc1ccc(C2N(S(=O)(=O)c3ccc(C)cc3)CCN2S(=O)(=O)c2ccc(C)cc2)cc1 | -2.09%
Cc1ccccc1S(=O)(=O)N1C[C@H]2[C@H]3C(=O)N(C4CCCCC4)C(=O)[C@H]3CC(=O)[C@H]2[C@@H]1c1ccc(Cl)cc1 | -7.17%
O=C(NCc1cccnc1)c1c[nH]c2cc3c(cc2c1=O)OCCO3 | -13.7%
CC[C@@]1(C(=O)OC)N[C@H](CN(C)C(=O)c2ccc(C(C)(C)C)cc2)[C@@H]2C(=O)N(Cc3ccccc3)C(=O)[C@@H]21 | -13.2%
N#Cc1ccc(CSc2nnc(COc3ccccc3)n2-c2ccccc2)cc1 | -4.88%
Cc1cc(C(=O)CN2C(=O)c3ccccc3S2(=O)=O)c(C)n1C(C)C | -3.53%
O=C(Nc1ccc(S(=O)(=O)N2CCN(Cc3ccccc3)CC2)cc1)c1cnccn1 | -15.6%
O=C(Nc1nc(-c2ccc3c(c2)OCO3)cs1)c1ccncc1 | -8.69%
Cc1ccc2c(CN3CCN(S(=O)(=O)c4ccc5c(c4)OCCO5)CC3)cc(=O)oc2c1C | -21.9%
Cc1ccc(N2C(=O)CC(c3ccsc3)C3=C2CC(C)(C)CC3=O)cc1 (stereo not given) | -14.1%
CCN(CC)c1ncnc2ccc(Br)cc12 | -3.25%
O=C(N/N=C/c1sc(N2CCOCC2)nc1-c1ccccc1)c1cccc(S(=O)(=O)N2CCOCC2)c1 | -26.1%
O=S(=O)(Nc1nc2ccccc2nc1Nc1cccc(S(=O)(=O)N2CCCCC2)c1)c1ccccc1 | -23.7%
CC(=O)OC1c2ccccc2C(=O)N1c1ccccc1C (stereo not given) | 3.07%
O=C1COc2ccc(-c3csc(=Nc4ccc(OC(F)F)cc4)n3CC3CCCO3)cc2N1 (stereo not given) | -19.3%
CC1(C(=O)NCc2cccc3ccccc23)CCN1Cc1ccc(-c2ccccc2)o1 (stereo not given) | -14.3%
COc1ccc(NC(=O)C2(C)CCN2Cc2ccccc2OC(F)F)cc1OC (stereo not given) | -13.7%
CC(=O)C1=C(C)N(Cc2ccc(Cl)cc2)C(=S)NC1c1cccc(Br)c1 (stereo not given) | -3.5%
C[C@H](CO)N1C[C@H](C)[C@@H](CN(C)C(=O)NC2CCCCC2)Oc2c(cccc2N(C)C)C1=O | 11.2%
CCCC#Cc1ccc2c(c1)O[C@@H](CN(C)S(=O)(=O)c1cccc(F)c1)[C@@H](C)CN([C@H](C)CO)S2(=O)=O | -13.9%
CCCC#Cc1ccc2c(c1)O[C@@H](CN(C)S(=O)(=O)c1cccc(F)c1)[C@@H](C)CN([C@@H](C)CO)S2(=O)=O | -24.3%
C[C@H](CO)N1C[C@H](C)[C@H](CN(C)S(=O)(=O)c2cccs2)Oc2ccc(NC(=O)C3CCCCC3)cc2CC1=O | -7.83%
